Compound activity as filed in PubChem.
Only some compounds are listed: those with a hit (about 1.8% of all), similar ones and a draw of the others.
AT treatment: potential ataxia-telangiectasia treatment. hit rate 0.19% among 320,000. F2112 A-T fibroblasts, KAP-1 phosphorylation AlphaLISA; neocarzinostatin DNA damage 30 min before lysis. Potency, µM (highest dose often 57.5 µM), for inactives: top-dose activation, most hits filed as activators. AID 485349; further: potency means the concentration at half of the fitted maximal effect; % of control where 0% means no effect; nearly all actives have a fitted effect of over 45% in size
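ATM-like activity read as KAP-1 phosphorylation via AlphaLISA donor/acceptor antibody pairs after lysis and 6 hr at 25C. Cells were ATM-null patient fibroblasts (F2112, hTERT), dosed 60 min, then exposed to the DSB inducer NCS for 30 min.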
KCNH2 WT inh: blocks the wildtype human KCNH2 potassium channel; Q12809; U2OS, BacMam KCNH2, thallium flux FluxOr; stronger effect = lower value; activity change, % at 1.84 µM; hit rate 0.37% among 340,000;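 active means maximum activity change below -70%; inconclusive means maximum activity change between -70% and -50%; inactive means maximum activity change above -50%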; further: on the % scale 0 is the no-effect control and ±100 the full control effect
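U2OS cells were transduced with wild-type KCNH2 virus (2.03 x 10^8 / mL) for 4 h at room temperature, then cultured overnight at 37 C. Thallium flux was read with FluxOr dye. Rate constants were normalized to DMSO controls.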
KCNH2 3.1 block: KCNH2 3.1 (human) potassium channel inhibition | U2OS KCNH2 3.1, thallium flux FluxOr; stronger effect = lower value | activity change, % (tested at about 1.8 µM) | hit rate 0.95% among 340,000 | AID 720553;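 active means maximum activity change below -70%; inconclusive means maximum activity change from -70% to -50%; inactive means maximum activity change above -50%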;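 further: thallium influx rate constant from kinetic fluorescence after stimulation buffer; on the % scale 0 is the no-effect control and ±100 the full control effect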
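Measured as rate of thallium-driven FluxOr signal in transduced U2OS cells carrying the 3.1 channel, read kinetically for 2 min upon stimulation; values are rate constants scaled to DMSO control wells.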
ALOX12 inh: inhibitors of human 12S-lipoxygenase ALOX12; P18054; purified 12hLO, xylenol orange hydroperoxide absorbance; Potency, µM (series often up to 108 µM), for inactives: top-dose activity change, negative = inhibition, actives largely listed as inhibitors; hit rate 1.1% among 580,000; AID 1671190; further: potency means the concentration at half of the fitted maximal effect; on the % scale 0 is the no-effect control and ±100 the full control effect
Target sequence (P18054 whole entry, looked up): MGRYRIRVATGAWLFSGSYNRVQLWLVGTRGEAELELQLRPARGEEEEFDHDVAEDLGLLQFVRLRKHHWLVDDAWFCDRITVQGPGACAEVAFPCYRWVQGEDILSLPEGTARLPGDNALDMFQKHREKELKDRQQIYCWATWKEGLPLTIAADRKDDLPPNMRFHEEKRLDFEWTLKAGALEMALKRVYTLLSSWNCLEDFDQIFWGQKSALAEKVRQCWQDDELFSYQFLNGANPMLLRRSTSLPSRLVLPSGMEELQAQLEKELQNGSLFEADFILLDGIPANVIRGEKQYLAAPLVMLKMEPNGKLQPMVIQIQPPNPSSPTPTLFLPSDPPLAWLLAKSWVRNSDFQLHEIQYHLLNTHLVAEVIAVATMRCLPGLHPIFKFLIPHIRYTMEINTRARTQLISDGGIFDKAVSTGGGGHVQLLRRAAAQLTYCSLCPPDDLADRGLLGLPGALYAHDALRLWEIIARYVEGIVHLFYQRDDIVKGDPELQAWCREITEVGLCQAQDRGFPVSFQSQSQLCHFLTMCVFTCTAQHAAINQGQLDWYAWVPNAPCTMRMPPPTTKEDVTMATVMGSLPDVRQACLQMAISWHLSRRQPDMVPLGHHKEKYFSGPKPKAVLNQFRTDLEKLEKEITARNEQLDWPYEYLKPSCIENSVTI
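Purified human 12hLO (150 nM final) in 25 mM Hepes, 0.01% Triton X-100, pH 7.0 was preincubated 15 min at room temperature with compound. Then 40 uM arachidonic acid was added, 30 min. Hydroperoxide was read by Fe-XO absorbance ratio 573/405 nm.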
* = called active by the depositor; [ ] = remark or other dose. Unless noted, the call rests on the fitted dose curve; in most records, active means well fitted curve in the direction sought with a large enough effect; inconclusive means small, poorly fitted or top-dose-only effect, or another doubt; inactive means no such curve, though single readings can be large; an effect the other way counts as inactive or inconclusive.

`CC(C)C1CC(CCN)(c2ccccc2)CCO1` (centres undefined) gave AT treatment 2.8µM*, KCNH2 WT inh -4, KCNH2 3.1 block 1 and ALOX12 inh 23%.
O=C(OCc1cccc2ccccc12)c1ccc(N2CCOCC2)nc1 was read as ALOX12 inh 18%.
COc1ccc(-c2cn3c(n2)CO[C@@H](CNS(C)(=O)=O)C3)cc1 was read as ALOX12 inh 29%[176 µM].
O=C(Nc1ccccc1)c1c(F)cccc1F was read as AT treatment 10%, KCNH2 WT inh -10, KCNH2 3.1 block 4 and ALOX12 inh 15%.
`O=C1CCc2c(Cl)cc(Cl)c(O)c21` gave ALOX12 inh 5.6µM*.
For Cc1ccccc1C1c2[nH]c3ccccc3c2CCN1Cc1cccn1-c1ncccn1 (centres undefined) the results were AT treatment -12%, KCNH2 WT inh -13, KCNH2 3.1 block -24 and ALOX12 inh 17%.
For O=S(=O)(c1ccc(N2CCC(c3ccc(Cl)cc3)=N2)cc1)N(CCO)CCO the results were AT treatment 32µM*, KCNH2 WT inh 2, KCNH2 3.1 block 3 and ALOX12 inh inconclusive.
Cc1ccc2c(c1)NC(=O)c1cc(S(=O)(=O)N(C)c3ccc(Br)cc3)ccc1O2 was read as ALOX12 inh -24%.
For CCOc1ccccc1CN1CCNC(=O)C1CC(=O)NCCC1=CCCCC1 (centres undefined) the results were AT treatment 9%, KCNH2 WT inh 21, KCNH2 3.1 block -109* and ALOX12 inh inconclusive.
O=C(O)CCC(=O)N1Cc2ccccc2CC2(CCCN(Cc3ccccn3)C2)C1 (centres undefined) was read as ALOX12 inh 26%.
For O=C(NCCc1ccccc1)C1CCN(c2cn[nH]c(=O)c2)C1 (centres undefined) the results were ALOX12 inh 20%.
Screening CC(C)n1cnnc1CC1CCN(C(=O)c2nn(C)c3ccccc23)C1 (centres undefined) returned ALOX12 inh 34%.
For Cc1nn2c(c1-c1cccnc1N1CCOCC1)N(Cc1ccc3c(c1)CCO3)CCC2 the results were ALOX12 inh 53%[176 µM].
CCN(CC)CCCNC(=O)c1nn(Cc2ccccc2)c(=O)c2ccccc12 was read as ALOX12 inh -27%.
Screening Cc1ccc(NC(=O)CN(C)c2nc(CN3CCOCC3)nc3sc(C)c(C)c23)cc1 returned ALOX12 inh 20%.
COc1ccc2[nH]c(=O)c(-c3nnn(-c4ccc(Cl)nc4)n3)cc2c1 was read as KCNH2 WT inh -2 and KCNH2 3.1 block -99*.
Screening Cc1ccc(-n2nnc(C(=O)NCc3ccccn3)c2C)cc1F returned ALOX12 inh 38%.
`Cc1cccc(C(=O)NNC(=S)NC(=O)/C=C/c2cccs2)c1` gave ALOX12 inh 35µM*.
For C=CCn1c(=O)/c(=C/c2ccc(Cl)cc2)s/c1=C(\C#N)c1nnc2n1CCCCC2 the results were KCNH2 WT inh 0, KCNH2 3.1 block -87* and ALOX12 inh -17%.
For C#CCn1c2ccccc2c2nc3ccccc3nc21 the results were AT treatment -7%, KCNH2 WT inh -1, KCNH2 3.1 block 7 and ALOX12 inh -11%.
Screening COc1ccc(N2CCN(Cc3nc(N)nc(Nc4ccc(C)c(Cl)c4)n3)CC2)cc1 returned AT treatment -1%, KCNH2 WT inh 31, KCNH2 3.1 block -73* and ALOX12 inh -22%.
Cn1c(SCC(=O)c2cc3cc(Cl)ccc3o2)nnc1-c1cccnc1 was read as ALOX12 inh 28µM*.
Screening C=CCn1c(SC(C)C(=O)Nc2ccc(F)c(F)c2F)nnc1C1CC1 (centres undefined) returned AT treatment -4%, KCNH2 WT inh -8, KCNH2 3.1 block -128* and ALOX12 inh 9%.
CC(C)[C@H](NS(=O)(=O)c1ccccc1)C(=O)OCC(=O)N1N=C(c2ccc(Cl)cc2)CC1c1ccco1 (some centres undefined) was read as AT treatment -5%, KCNH2 WT inh -13, KCNH2 3.1 block -75* and ALOX12 inh 40µM*.
For CC(Nc1ccc(Br)cn1)c1cc(Cl)ccc1O (centres undefined) the results were AT treatment 13%, KCNH2 WT inh -31, KCNH2 3.1 block -72* and ALOX12 inh -11%.
O=C1NC(=NC2CCCC2)C2(CCN(CC3CCCCC3)C2)N1c1cc(F)cc(F)c1 (centres undefined) was read as ALOX12 inh 7%[6.33 µM].
